Experimental data from the supplement of paper PMC11624193, “Coupling cellular drug-target engagement to downstream pharmacology with CeTEAM” (Nature Communications, 2024).
Counter-ions that a name gives are not always drawn.

Target: PARP1 L713F-nLuc biosensor (HCT116) (UniProt P09874)
Test: PARP1 L713F-nLuc/akaLuc ratio relative to DMSO control (biosensor stabilization) (fold change); higher = more PARP1 biosensor stabilization (target engagement / stabilizer), active = hit call of the paper
Details: stock concentration (mM; final µM = stock mM x 1): 10; 24 h;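 active = log2 fold change beyond 2 SD from the library mean after excluding viability outliers; inactive = within 2 SD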

Sequence of PARP1 L713F-nLuc biosensor (HCT116) (P09874 whole entry L713F, looked up): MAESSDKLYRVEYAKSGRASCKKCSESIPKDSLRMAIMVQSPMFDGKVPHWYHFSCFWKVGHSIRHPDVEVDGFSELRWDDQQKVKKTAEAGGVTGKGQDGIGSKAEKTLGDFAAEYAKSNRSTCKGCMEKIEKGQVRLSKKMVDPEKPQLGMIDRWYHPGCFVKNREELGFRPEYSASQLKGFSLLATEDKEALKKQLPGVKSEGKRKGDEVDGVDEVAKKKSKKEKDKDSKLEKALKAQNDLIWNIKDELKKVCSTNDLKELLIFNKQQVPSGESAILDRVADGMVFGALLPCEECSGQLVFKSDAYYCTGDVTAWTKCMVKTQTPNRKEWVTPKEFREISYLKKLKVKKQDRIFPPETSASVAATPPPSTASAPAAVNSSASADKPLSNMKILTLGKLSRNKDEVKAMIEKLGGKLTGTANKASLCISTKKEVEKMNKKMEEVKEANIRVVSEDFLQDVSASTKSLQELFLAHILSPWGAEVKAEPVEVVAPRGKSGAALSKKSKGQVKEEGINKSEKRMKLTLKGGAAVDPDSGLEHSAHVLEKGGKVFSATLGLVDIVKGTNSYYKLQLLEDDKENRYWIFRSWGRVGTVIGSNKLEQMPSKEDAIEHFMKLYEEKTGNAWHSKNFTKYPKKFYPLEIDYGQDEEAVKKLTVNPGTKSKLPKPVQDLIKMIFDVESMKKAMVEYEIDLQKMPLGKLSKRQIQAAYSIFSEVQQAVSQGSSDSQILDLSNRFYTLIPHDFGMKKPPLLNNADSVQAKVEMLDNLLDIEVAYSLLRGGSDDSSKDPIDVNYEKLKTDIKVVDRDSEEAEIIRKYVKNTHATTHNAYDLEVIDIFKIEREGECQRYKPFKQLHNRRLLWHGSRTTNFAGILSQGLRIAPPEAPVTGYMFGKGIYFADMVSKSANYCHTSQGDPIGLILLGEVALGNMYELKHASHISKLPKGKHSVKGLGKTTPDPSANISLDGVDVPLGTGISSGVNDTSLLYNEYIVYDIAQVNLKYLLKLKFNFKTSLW

Row | Compound | PARP1 L713F-nLuc/akaLuc ratio
1 | O=C(NCCCNC(=O)Nc1cccc(C2=NCCN2)c1)Nc1cccc(C2=NCCN2)c1 [p32 Inhibitor M36] | 1.09 (inactive)
2 | COc1cc2c(cc1OCCCN1CCCC1)N=C(N)C21CCC1 | 0.685 (inactive)
3 | O=C(NCCCN1CCCC1)c1cncc(-c2ccccc2N2CCN(CCc3c[nH]c4ccccc34)CC2)c1 | 0.537 (inactive)
4 | O=C(O)CCNC(=S)NCCCC[C@H](NS(=O)(=O)c1cccc(F)c1)C(=O)N[C@@H](Cc1c[nH]c2ccccc12)C(=O)NC1CCC1 [SIRT5 inhibitor 1] | 0.907 (inactive)
5 | CCCCCCCCCCCCCC(=S)NCCCC[C@H](NC(=O)OCc1ccccc1)C(=O)Nc1ccccc1 [Thiomyristoyl] | 1.08 (inactive)
6 | CC(=O)O[C@@]12CO[C@@H]1C[C@H](O)[C@@]1(C)C(=O)[C@H](O)C3=C(C)[C@@H](OC(=O)[C@H](O)[C@@H](NC(=O)OC(C)(C)C)c4ccccc4)C[C@@](O)([C@@H](OC(=O)c4ccccc4)[C@H]21)C3(C)C [Docetaxel] | 1.44 (inactive)
7 | CS(=O)(=O)c1ccc(-c2cnc(N)c(C(=O)Nc3ccccc3)n2)cc1 | 1.46 (inactive)
8 | O=C1COc2c(CCNCCN(C(=O)CCNCCc3ccc(Cl)c(Cl)c3)C3CCCCC3)ccc(O)c2N1 | 1.16 (inactive)
9 | O=C1NC(=O)[C@@H](c2cn3c4c(cccc24)CCC3)[C@@H]1c1c[nH]c2ccccc12 [Tivantinib (ARQ 197)] | 0.773 (inactive)
10 | CC1(N)CCN(c2cnc(-c3cccc(Cl)c3Cl)c(N)n2)CC1 [SHP099 dihydrochloride] | 0.78 (inactive)
11 | O=C(/C=C/c1ccc(O)c(O)c1)O[C@@H]1C[C@](O)(C(=O)O)C[C@@H](O)[C@H]1O [Chlorogenic acid] | 1.16 (inactive)
12 | O=C(O)Cn1nnc(-c2ccc(CN(CCCCOc3ccc(CN4CCCC4)cc3)CCc3ccccc3)cc2)n1 [TH1834 (dihydrochloride)] | 1.29 (inactive)
13 | CS(=O)(=O)c1ccc(-c2nnc(/C=C/c3nnc(-c4ccc(C#N)cc4)o3)n2-c2ccccc2Cl)nc1 | 0.886 (inactive)
14 | CCN(CC)c1ccc(C=NNC(=O)c2ccncc2)c(O)c1 | 0.543 (inactive)
15 | Clc1ccc(C(c2ccccc2Cl)C(Cl)Cl)cc1 (configuration not stated) [Mitotane] | 0.67 (inactive)
16 | N#Cc1cc(F)cc(Oc2ccc(S(=O)(=O)C(F)F)c3c2CC(F)(F)C3O)c1 (racemic) | 0.759 (inactive)

Row | Compound | PARP1 L713F-nLuc/akaLuc ratio
17 | O=C(Nc1cnn2ccc(N3CCC[C@@H]3c3cc(F)ccc3F)nc12)N1CC[C@H](O)C1 [Larotrectinib (LOXO-101) sulfate] | 0.817 (inactive)
18 | O=C(O)CNC(=O)c1c(O)c2ccccc2n(OCC2CC2)c1=O [Desidustat] | 0.943 (inactive)
19 | Cn1ncc(NC(=O)c2nc(-c3c(F)cccc3F)sc2N)c1N1CC[C@@H](N)[C@H](F)CC1 | 0.793 (inactive)
20 | CCCCC[C@H](O)CC(=O)CCc1ccc(O)c(OC)c1 [[6]-Gingerol] | 1.5 (inactive)
21 | O=C(c1cncc(Br)c1)N1CCC(N2CCCC2)CC1 | 1.73 (inactive)
22 | COc1ccc(S(=O)(=O)Nc2cccnc2Nc2ccc(O)cc2)cc1 | 1.28 (inactive)
23 | NCCNc1ccc(NCCN)c2c1C(=O)c1ccncc1C2=O [Pixantrone Maleate] | 1.15 (inactive)
24 | O=C1NC(=O)/C(=C\c2cccc(C(F)(F)F)c2)S1 | 0.962 (inactive)
25 | COc1ccc(C(=C2C(=O)Nc3ccccc32)c2ccc(OC)cc2)cc1 | 0.833 (inactive)
26 | Cc1cc(Nc2ccc(NC(=O)c3ccc(Nc4ccnc5ccccc45)cc3)cc2)nc(N)n1 | 1.38 (inactive)
27 | O=C(Nc1ccccc1-c1cn2c(CN3CCNCC3)csc2n1)c1cnc2ccccc2n1 | 1 (inactive)
28 | O=c1[nH]cc(F)c(=O)[nH]1 [Fluorouracil (5-Fluoracil, 5-FU)] | 0.702 (inactive)
29 | CCNC(=O)CCC/C=C\C[C@@H]1[C@@H](/C=C/[C@@H](O)CCc2ccccc2)[C@H](O)C[C@@H]1O [Bimatoprost] | 0.942 (inactive)
30 | O=c1cc(N2CCOCC2)oc2c(-c3ccc4c(c3)OCCO4)csc12 | 0.39 (inactive)
31 | C=CC(=O)N1C[C@H](Nc2ncnc3[nH]ccc23)CC[C@@H]1C [Ritlecitinib] | 1.01 (inactive)
32 | Cc1cc(Nc2cc(N3CCN(C)CC3)nc(/C=C/c3ccccc3)n2)n[nH]1 | 1.27 (inactive)
